{"source": "PubChem BioAssay (NCI)", "note": "About 79,000 compounds went through this panel and 15% of them were active in at least one assay; those are over-represented in the sample as a whole. Activity calls are given as the source filed them. Rule as the data show it: active = growth inhibition above about 70%; inactive = the rest."}
{"assay": "NCI Yeast Anticancer Drug Screen. Data for the mlh1 rad18 strain (AID 175)", "conditions": "S. cerevisiae mlh1 rad18 strain growth inhibition; at 50.0 µM (retest, dose inferred, filed as 5.0); stronger effect = higher value", "summary_of_the_method": "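A repair-deficient yeast strain is exposed to test compound, and growth is scored relative to vehicle-treated controls.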"}
{"smiles": "Cc1ccc(/C=C2\\CCCC(CN3CCCCC3)C2=O)cc1", "note": "(stereo not given)", "growth inhibition": "99% (active)"}
{"smiles": "Oc1ccc(CCCCCc2ccc(O)cc2)cc1", "growth inhibition": "99% (active)"}
{"smiles": "COC(=O)c1ccccc1CC(Cc1ccc2c(c1)CCC2)C(=O)OC", "note": "(stereo not given)", "growth inhibition": "15% (inactive)"}
{"smiles": "CN=C1NS(=O)(=O)c2ccccc21", "growth inhibition": "8% (inactive)"}
{"smiles": "CCCCC/C(=C/C=C/c1ccc(Cl)cc1)CN(C)C", "growth inhibition": "97% (active)"}
{"smiles": "O=S(=O)(O)c1ccc2c(c1)C1C(C3C2C2(Cl)C(Cl)=C(Cl)C3(Cl)C2(Cl)Cl)C2(Cl)C(Cl)=C(Cl)C1(Cl)C2(Cl)Cl", "note": "(stereo not given)", "growth inhibition": "93% (active)"}
{"smiles": "Cc1ccc(S(=O)(=O)N/N=C/c2oc(-c3cccc([N+](=O)[O-])c3)c(-c3cccc([N+](=O)[O-])c3)c2[N+](=O)[O-])cc1", "growth inhibition": "57% (inactive)"}
{"smiles": "CCN(CC)C(C)(C)C(=O)/C=C/c1ccc(Cl)cc1", "growth inhibition": "94% (active)"}
{"smiles": "Fc1ccc(NC(=S)SCc2ccc(Cl)c(Cl)c2)c(F)c1", "growth inhibition": "95% (active)"}
{"smiles": "CC[C@@]1(OP(=O)(O)O)C(=O)OCc2c1cc1n(c2=O)Cc2cc3ccccc3nc2-1", "growth inhibition": "86% (active)"}
{"smiles": "CC(C)C1=CC2=CCC3C(C)(C(=O)O)CCCC3(C)C2CC1", "note": "(stereo not given) (tested in a mixture with another compound)", "growth inhibition": "92% (active)"}
{"smiles": "C=CCSc1nc2ccccc2c(=O)n1Cc1ccco1", "growth inhibition": "64% (inactive)"}
{"smiles": "COC(=O)c1c(C)cccc1C1CN=NC12Cc1ccc(C)c(C)c1C2=O", "note": "(stereo not given)", "growth inhibition": "57% (inactive)"}
{"smiles": "CC(=O)N=C1N(/C=C2\\C(=O)Oc3ccccc3C2=O)C(=O)/C(=C/c2cccc(Cl)c2Cl)N1C", "growth inhibition": "95% (active)"}
{"smiles": "O=C1NC(CSSCC2NC(=O)N(c3ccccc3)C2=O)C(=O)N1c1ccccc1", "note": "(stereo not given)", "growth inhibition": "96% (active)"}
